Assay results as given in publication PMC11006913.

target: T1, PAX4 (Homo sapiens, UniProt O43316 9-242, F177V); assay: PBM; 200 nM protein, PBS; conditions: dsDNA, one strand shown
T1 sequence: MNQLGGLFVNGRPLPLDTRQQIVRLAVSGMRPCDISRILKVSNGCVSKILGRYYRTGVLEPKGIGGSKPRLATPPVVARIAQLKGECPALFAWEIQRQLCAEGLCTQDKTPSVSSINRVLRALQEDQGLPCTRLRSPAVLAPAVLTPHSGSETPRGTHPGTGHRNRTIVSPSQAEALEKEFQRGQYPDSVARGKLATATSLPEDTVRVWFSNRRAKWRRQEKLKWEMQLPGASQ

Sequence	binding signal
CCCTGGTC	9.22 upbm affinity estimate (log intensity, higher = more binding, comparable within an allelic series)
TAATTTGA	10.5 upbm affinity estimate (log intensity, higher = more binding, comparable within an allelic series)
GCACCACC	9.29 upbm affinity estimate (log intensity, higher = more binding, comparable within an allelic series)

target: HOXA4 (Homo sapiens, UniProt Q00056 201-287); assay: PBM; 200 nM protein, PBS; conditions: dsDNA, one strand shown
Sequence (Q00056 201-287): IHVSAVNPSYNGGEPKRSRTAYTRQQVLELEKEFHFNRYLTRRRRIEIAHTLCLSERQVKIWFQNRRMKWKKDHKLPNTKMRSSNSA

Sequence	binding signal
GCCAAGCC	9.92 upbm affinity estimate (log intensity, higher = more binding, comparable within an allelic series)
CCCTGGTC	9.69 upbm affinity estimate (log intensity, higher = more binding, comparable within an allelic series)
TAATTTGA	12.8 upbm affinity estimate (log intensity, higher = more binding, comparable within an allelic series)
AGCCACGG	9.87 upbm affinity estimate (log intensity, higher = more binding, comparable within an allelic series)
ACCTTCGC	9.8 upbm affinity estimate (log intensity, higher = more binding, comparable within an allelic series)
CCGGCAGG	10 upbm affinity estimate (log intensity, higher = more binding, comparable within an allelic series)
CCCCAGGC	9.62 upbm affinity estimate (log intensity, higher = more binding, comparable within an allelic series)
GCACCACC	9.72 upbm affinity estimate (log intensity, higher = more binding, comparable within an allelic series)
CCGGACGG	9.9 upbm affinity estimate (log intensity, higher = more binding, comparable within an allelic series)
CAGCCTCC	9.62 upbm affinity estimate (log intensity, higher = more binding, comparable within an allelic series)
CAGGAAGG	9.59 upbm affinity estimate (log intensity, higher = more binding, comparable within an allelic series)
CCCGAGGG	9.66 upbm affinity estimate (log intensity, higher = more binding, comparable within an allelic series)
CAGGCTTC	9.69 upbm affinity estimate (log intensity, higher = more binding, comparable within an allelic series)
CGCGCGCG	9.94 upbm affinity estimate (log intensity, higher = more binding, comparable within an allelic series)
ATGAATGA	11.5 upbm affinity estimate (log intensity, higher = more binding, comparable within an allelic series)
AGCCCGAG	9.65 upbm affinity estimate (log intensity, higher = more binding, comparable within an allelic series)
GCCCCGAC	9.87 upbm affinity estimate (log intensity, higher = more binding, comparable within an allelic series)

Sequence	binding signal
CCCTCTCG	9.81 upbm affinity estimate (log intensity, higher = more binding, comparable within an allelic series)
CCCCCTTC	9.19 upbm affinity estimate (log intensity, higher = more binding, comparable within an allelic series)
GCCTCCCA	9.75 upbm affinity estimate (log intensity, higher = more binding, comparable within an allelic series)
CCCGACGC	9.73 upbm affinity estimate (log intensity, higher = more binding, comparable within an allelic series)
GGGGGAAC	9.72 upbm affinity estimate (log intensity, higher = more binding, comparable within an allelic series)
GCCCGGAC	9.68 upbm affinity estimate (log intensity, higher = more binding, comparable within an allelic series)
GAGGTTGC	9.69 upbm affinity estimate (log intensity, higher = more binding, comparable within an allelic series)
GCGGACCC	9.79 upbm affinity estimate (log intensity, higher = more binding, comparable within an allelic series)
CCCCACGG	9.82 upbm affinity estimate (log intensity, higher = more binding, comparable within an allelic series)
CCCCCCAG	9.42 upbm affinity estimate (log intensity, higher = more binding, comparable within an allelic series)
CCCGAAGG	9.76 upbm affinity estimate (log intensity, higher = more binding, comparable within an allelic series)
GATCCCCC	9.93 upbm affinity estimate (log intensity, higher = more binding, comparable within an allelic series)
GCCGGCCC	9.78 upbm affinity estimate (log intensity, higher = more binding, comparable within an allelic series)
GACCCTCC	9.94 upbm affinity estimate (log intensity, higher = more binding, comparable within an allelic series)
CCGAGAGG	9.59 upbm affinity estimate (log intensity, higher = more binding, comparable within an allelic series)
CCGAAGGC	9.96 upbm affinity estimate (log intensity, higher = more binding, comparable within an allelic series)
